Results taken from ChEMBL document CHEMBL2218924, “A broad activity screen in support of a chemogenomic map for kinase signalling research and drug discovery” (Biochem J, 2013).

Columns and labels:
[1] = biological target: Focal adhesion kinase 1 (Homo sapiens) (UniProt Q05397); details: at 10 µM
[2] = biological target: Fibroblast growth factor receptor 1 (Homo sapiens) (UniProt P11362); details: at 1 µM
[3] = biological target: Fibroblast growth factor receptor 1 (Homo sapiens) (UniProt P11362); details: at 10 µM
[4] = biological target: Fibroblast growth factor receptor 2 (Homo sapiens) (UniProt P21802); details: at 1 µM
[5] = biological target: Fibroblast growth factor receptor 2 (Homo sapiens) (UniProt P21802); details: at 10 µM
[6] = biological target: Fibroblast growth factor receptor 3 (Homo sapiens) (UniProt P22607); details: at 1 µM
[7] = biological target: Fibroblast growth factor receptor 3 (Homo sapiens) (UniProt P22607); details: at 10 µM
[8] = biological target: Fibroblast growth factor receptor 4 (Homo sapiens) (UniProt P22455); details: at 1 µM
[9] = biological target: Fibroblast growth factor receptor 4 (Homo sapiens) (UniProt P22455); details: at 10 µM
[10] = biological target: Tyrosine-protein kinase Fer (Homo sapiens) (UniProt P16591); details: at 1 µM
Chain of Tyrosine-protein kinase Fer (Homo sapiens) (P16591 whole entry, looked up): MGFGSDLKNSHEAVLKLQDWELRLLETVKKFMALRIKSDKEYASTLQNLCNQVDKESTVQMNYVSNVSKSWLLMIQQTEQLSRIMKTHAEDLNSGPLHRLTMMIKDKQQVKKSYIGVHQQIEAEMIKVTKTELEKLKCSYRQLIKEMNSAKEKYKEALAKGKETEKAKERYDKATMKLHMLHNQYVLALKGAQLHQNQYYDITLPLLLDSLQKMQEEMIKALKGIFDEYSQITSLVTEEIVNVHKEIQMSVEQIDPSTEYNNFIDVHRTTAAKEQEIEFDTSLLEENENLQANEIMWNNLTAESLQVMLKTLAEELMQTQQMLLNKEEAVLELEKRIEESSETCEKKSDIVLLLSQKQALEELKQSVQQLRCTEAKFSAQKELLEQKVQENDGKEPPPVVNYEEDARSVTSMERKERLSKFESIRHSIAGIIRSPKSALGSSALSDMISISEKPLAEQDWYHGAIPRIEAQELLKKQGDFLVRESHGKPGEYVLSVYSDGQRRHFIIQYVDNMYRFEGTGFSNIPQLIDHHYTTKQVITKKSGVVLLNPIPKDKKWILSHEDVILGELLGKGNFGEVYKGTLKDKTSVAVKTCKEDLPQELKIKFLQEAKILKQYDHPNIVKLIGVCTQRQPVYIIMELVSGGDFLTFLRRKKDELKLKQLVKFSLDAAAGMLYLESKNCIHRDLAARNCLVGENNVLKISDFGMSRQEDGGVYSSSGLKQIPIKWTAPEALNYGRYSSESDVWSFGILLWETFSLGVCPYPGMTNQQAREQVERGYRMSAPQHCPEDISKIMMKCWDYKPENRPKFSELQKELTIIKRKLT

Chain of Fibroblast growth factor receptor 1 (Homo sapiens) (P11362 22-822 limits assumed): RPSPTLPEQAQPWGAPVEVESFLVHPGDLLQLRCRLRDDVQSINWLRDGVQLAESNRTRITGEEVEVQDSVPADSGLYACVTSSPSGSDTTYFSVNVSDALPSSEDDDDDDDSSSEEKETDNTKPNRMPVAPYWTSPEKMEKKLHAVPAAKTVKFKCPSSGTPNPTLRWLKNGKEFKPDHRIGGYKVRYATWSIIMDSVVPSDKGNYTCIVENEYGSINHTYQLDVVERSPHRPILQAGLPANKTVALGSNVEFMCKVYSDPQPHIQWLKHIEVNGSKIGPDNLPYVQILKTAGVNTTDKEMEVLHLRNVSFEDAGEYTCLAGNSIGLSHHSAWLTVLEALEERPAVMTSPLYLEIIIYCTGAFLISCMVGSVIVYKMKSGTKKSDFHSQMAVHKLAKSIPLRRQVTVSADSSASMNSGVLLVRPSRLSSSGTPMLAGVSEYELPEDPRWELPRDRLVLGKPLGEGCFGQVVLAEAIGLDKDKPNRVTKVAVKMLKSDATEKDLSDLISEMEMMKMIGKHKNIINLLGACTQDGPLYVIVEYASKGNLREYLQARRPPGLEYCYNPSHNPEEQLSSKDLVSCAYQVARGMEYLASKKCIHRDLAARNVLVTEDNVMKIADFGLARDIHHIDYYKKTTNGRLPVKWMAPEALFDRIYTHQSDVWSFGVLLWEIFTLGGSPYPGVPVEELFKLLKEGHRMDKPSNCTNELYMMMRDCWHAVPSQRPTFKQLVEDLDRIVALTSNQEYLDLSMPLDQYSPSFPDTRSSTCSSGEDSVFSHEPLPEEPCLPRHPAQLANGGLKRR
Chain of Focal adhesion kinase 1 (Homo sapiens) (Q05397 2-1052 limits assumed): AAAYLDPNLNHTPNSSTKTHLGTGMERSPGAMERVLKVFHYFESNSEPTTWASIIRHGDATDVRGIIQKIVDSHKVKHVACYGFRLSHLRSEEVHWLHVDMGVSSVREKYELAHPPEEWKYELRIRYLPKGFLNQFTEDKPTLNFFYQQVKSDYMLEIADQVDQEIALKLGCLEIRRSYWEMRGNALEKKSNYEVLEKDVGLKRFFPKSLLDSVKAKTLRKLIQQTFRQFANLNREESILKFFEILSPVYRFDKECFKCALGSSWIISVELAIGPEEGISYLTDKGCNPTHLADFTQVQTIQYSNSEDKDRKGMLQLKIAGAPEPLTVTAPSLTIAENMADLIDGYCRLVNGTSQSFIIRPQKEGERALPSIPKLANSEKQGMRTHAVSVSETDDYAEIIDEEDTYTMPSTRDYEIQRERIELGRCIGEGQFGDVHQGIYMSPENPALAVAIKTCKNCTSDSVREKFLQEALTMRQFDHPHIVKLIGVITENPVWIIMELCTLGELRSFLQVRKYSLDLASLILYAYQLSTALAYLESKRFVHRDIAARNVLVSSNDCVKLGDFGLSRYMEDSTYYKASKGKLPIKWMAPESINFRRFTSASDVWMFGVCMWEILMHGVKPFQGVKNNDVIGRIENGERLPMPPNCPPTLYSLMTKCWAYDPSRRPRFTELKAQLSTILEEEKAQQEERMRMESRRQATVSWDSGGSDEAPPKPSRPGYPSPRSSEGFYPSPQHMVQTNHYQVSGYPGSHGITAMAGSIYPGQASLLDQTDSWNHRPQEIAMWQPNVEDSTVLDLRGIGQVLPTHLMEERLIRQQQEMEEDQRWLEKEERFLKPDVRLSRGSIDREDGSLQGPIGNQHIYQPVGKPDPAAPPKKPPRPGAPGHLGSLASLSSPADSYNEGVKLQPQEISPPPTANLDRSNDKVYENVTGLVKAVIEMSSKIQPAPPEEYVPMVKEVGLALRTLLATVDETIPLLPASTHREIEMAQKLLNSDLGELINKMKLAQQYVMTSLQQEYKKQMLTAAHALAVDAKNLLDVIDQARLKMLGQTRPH
Chain of Fibroblast growth factor receptor 2 (Homo sapiens) (P21802 22-821 limits assumed): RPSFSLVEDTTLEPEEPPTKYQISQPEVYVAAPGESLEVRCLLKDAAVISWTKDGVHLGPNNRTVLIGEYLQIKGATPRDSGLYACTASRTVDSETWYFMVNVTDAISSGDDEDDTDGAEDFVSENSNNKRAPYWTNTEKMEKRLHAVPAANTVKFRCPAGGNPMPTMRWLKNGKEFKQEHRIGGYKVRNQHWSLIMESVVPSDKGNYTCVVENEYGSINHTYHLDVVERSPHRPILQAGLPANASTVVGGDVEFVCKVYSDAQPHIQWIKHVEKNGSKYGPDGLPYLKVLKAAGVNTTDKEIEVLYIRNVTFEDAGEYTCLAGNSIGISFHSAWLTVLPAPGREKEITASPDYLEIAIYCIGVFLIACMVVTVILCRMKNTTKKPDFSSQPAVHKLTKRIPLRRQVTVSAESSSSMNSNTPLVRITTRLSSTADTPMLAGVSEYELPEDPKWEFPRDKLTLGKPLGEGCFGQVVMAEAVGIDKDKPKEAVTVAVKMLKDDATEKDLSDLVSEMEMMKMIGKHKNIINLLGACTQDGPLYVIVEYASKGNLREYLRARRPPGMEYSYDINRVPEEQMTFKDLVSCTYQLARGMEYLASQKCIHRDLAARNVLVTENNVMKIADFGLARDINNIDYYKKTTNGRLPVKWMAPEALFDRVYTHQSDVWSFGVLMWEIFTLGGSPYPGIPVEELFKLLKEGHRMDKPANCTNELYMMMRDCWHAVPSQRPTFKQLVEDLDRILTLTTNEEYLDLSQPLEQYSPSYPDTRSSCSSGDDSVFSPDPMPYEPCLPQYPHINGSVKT
Chain of Fibroblast growth factor receptor 4 (Homo sapiens) (P22455 22-802 limits assumed): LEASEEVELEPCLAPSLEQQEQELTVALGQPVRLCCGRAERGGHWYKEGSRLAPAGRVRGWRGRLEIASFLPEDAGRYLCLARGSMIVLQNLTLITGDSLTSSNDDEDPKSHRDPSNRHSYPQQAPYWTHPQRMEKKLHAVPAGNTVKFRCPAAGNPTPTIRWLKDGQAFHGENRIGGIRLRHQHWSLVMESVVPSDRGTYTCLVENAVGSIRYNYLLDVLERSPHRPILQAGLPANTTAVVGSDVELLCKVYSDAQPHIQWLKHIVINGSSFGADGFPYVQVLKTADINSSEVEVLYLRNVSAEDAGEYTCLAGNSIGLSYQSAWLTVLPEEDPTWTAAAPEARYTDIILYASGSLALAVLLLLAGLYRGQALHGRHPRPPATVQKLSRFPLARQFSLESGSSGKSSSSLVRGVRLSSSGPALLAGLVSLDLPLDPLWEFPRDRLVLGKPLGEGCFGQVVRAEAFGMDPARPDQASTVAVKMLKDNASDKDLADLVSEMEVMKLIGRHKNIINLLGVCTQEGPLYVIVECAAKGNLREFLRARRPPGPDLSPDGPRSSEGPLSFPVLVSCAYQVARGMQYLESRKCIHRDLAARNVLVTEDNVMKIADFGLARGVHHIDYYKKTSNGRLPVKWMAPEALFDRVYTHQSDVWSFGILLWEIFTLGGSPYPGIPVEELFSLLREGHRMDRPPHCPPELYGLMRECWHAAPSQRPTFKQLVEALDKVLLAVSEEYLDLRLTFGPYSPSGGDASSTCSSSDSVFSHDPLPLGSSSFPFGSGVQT
Chain of Fibroblast growth factor receptor 3 (Homo sapiens) (P22607 23-806 limits assumed): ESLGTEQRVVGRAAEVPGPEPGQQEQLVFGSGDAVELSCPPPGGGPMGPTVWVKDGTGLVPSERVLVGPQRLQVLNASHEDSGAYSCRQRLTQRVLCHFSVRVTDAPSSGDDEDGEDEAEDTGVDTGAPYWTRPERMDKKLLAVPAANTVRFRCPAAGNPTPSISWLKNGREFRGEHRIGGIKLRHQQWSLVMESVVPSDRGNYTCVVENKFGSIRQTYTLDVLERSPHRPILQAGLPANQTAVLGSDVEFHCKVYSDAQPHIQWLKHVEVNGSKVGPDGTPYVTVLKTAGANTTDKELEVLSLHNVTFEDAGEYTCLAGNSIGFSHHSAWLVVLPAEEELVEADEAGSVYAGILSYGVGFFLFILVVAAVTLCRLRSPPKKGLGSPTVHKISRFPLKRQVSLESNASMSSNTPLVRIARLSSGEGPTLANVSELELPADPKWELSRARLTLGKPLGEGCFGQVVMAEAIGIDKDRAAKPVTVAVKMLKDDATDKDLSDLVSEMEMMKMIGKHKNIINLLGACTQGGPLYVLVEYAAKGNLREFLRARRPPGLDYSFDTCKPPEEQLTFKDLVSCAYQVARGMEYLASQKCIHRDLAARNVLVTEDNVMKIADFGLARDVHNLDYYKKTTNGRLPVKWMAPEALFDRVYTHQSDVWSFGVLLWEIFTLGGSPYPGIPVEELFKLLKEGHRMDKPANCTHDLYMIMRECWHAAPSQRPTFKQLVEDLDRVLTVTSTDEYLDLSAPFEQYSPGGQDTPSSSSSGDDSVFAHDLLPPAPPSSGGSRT

SMILES	residual activity [1] [%]	residual activity [2] [%]	residual activity [3] [%]	residual activity [4] [%]	residual activity [5] [%]	residual activity [6] [%]	residual activity [7] [%]	residual activity [8] [%]	residual activity [9] [%]	residual activity [10] [%]
Cc1nc(-c2ccccc2)c(-c2ccncc2)o1	98	120	83	86	74	121	114	109	99	101
Cn1cnc2cc3c(Nc4cccc(Br)c4)ncnc3cc21	93	74	43	92	89	102	97	127	96	115
Nc1ccc2ncnc(NCCc3ccc(Oc4ccccc4)cc3)c2c1	94	92	28	77	48	54	33	107	80	93
CO[C@@H]1[C@H](N(C)C(=O)c2ccccc2)C[C@H]2O[C@]1(C)n1c3ccccc3c3c4c(c5c6ccccc6n2c5c31)C(=O)NC4	37	5	-4	21	7	34	19	71	41	26
Oc1ccc(Nc2nc(-c3ccc(Cl)cc3)cs2)cc1	94	128	86	119	93	132	137	125	118	94
Nc1cccc(-c2cc3c(Oc4cccc(O)c4)ncnc3[nH]2)c1	42	2	0	21	2	53	9	72	22	58
COc1ccc(OC)c2c(=S)c3ccccc3[nH]c12	108	116	82	97	85	129	113	112	88	98
COc1ccc(S(=O)(=O)N(CCO)c2ccccc2CN(C)C/C=C/c2ccc(Cl)cc2)cc1	70	108	64	110	81	125	89	129	92	94
O=Nc1c(-c2c(O)[nH]c3ccccc23)[nH]c2ccccc12	2	3	-1	22	2	20	2	100	45	70
NC(=O)c1ccc2[nH]c(-c3ccc(Oc4ccc(Cl)cc4)cc3)nc2c1	65	118	101	108	103	129	132	123	126	95
COc1cc2ncnc(N3CCN(C(=O)Nc4ccc(Oc5ccccc5)cc4)CC3)c2cc1OC	76	90	89	105	102	115	99	120	105	104
O=C1NC(=O)/C(=C/c2ccc3c(c2)OC(F)(F)O3)S1	95	116	99	92	101	111	112	116	94	107
O=C1c2ccccc2-[n+]2ccc3c([nH]c4ccccc43)c21	90	100	78	107	84	96	114	109	97	92
Cc1nc2cc3nc(-c4cccs4)cnc3cc2n1C	105	102	41	72	30	79	23	119	95	113
O=c1cc(-c2cccc3c2Sc2ccccc2S3)oc(N2CCOCC2)c1	116	120	95	106	81	112	84	104	88	115
O=C1NC(=O)c2cc(Nc3ccc(F)cc3)c(Nc3ccc(F)cc3)cc21	89	85	135	101	82	114	103	142	93	109

SMILES	residual activity [1] [%]	residual activity [2] [%]	residual activity [3] [%]	residual activity [4] [%]	residual activity [5] [%]	residual activity [6] [%]	residual activity [7] [%]	residual activity [8] [%]	residual activity [9] [%]	residual activity [10] [%]
Cn1cc(/C=C2\C(=O)Nc3ccc(S(N)(=O)=O)cc32)c2ccccc21	42	19	5	10	3	17	14	118	69	35
CCOc1cc2ncnc(Nc3cccc(Br)c3)c2cc1OCC	79	66	18	98	88	92	85	111	92	116
COc1cccc(-c2cc(=O)c3ccccc3o2)c1N	116	143	105	102	92	100	99	128	98	107
Cc1ccc(S(=O)(=O)/C=C/C#N)cc1	102	91	82	108	89	118	118	115	106	101
O=C(Nc1cccc(Nc2cc(Nc3cccc(C(F)(F)F)c3)ncn2)c1)C1CC1	79	97	58	94	101	112	111	90	90	112
Cc1cc(Nc2nc(-c3ccccc3)nc3ccccc23)n[nH]1	7	4	2	24	2	34	4	106	72	43
Oc1ccc(-c2nc(-c3ccc(F)cc3)c(-c3ccncc3)[nH]2)cc1	113	112	41	115	87	121	88	114	96	102
O=C1Nc2cc(Br)ccc2/C1=C1/Nc2ccccc2/C1=N\O	15	3	3	16	18	59	54	67	35	86
O=C(Nc1cccc(Nc2nccc(Nc3cccc(C(F)(F)F)c3)n2)c1)C1CC1	10	69	8	99	37	83	91	108	63	124
CO[C@H]1[C@@H](OC)C[C@H](C)[C@@H](OC)C2=CC(=O)C=C(NC(=O)/C(C)=C/C=C/[C@H](OC)[C@@H](OC(N)=O)/C(C)=C/[C@@H]1C)C2=O	91	82	93	104	105	112	102	109	94	110
Nc1nc(Nc2ccc(S(N)(=O)=O)cc2)nn1C(=S)Nc1c(F)cccc1F	-1	1	-1	1	-1	3	0	71	23	23
Ic1cccc(CSc2nnc(-c3ccncc3)o2)c1	90	98	71	99	82	106	93	112	98	93
CCN(CC)CCCCN1c2ccccc2Oc2ccc(Cl)cc21	108	113	82	108	112	110	99	129	90	117
CC(C)n1cnc2/c(=N/c3cccc(Cl)c3)nc(NCCO)[nH]c21	11	87	19	101	37	106	59	114	110	–
Oc1n[nH]c2nnc(-c3c(-c4ccccc4)nn4ccccc34)cc12	91	108	92	95	91	97	102	115	90	96
